Measured values as given in the supplement of paper PMC6555819.

tested on: LXRb:RXRa (NR concentration 270 nM, RXRa partner concentration 90 nM); test: PBM binding z-score (relative to random genomic background probes); higher = stronger binding; sequences stand for … in GC…GCGATTGACAGCGTAGAATGAAGG
Method in brief: (§1)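 The probes on custom Agilent 4×180K protein-binding microarrays were double-stranded, with 34-nt variable regions bearing direct-repeat seeds, single-nucleotide variants, half-site ablations and random human genomic background sequences. Incubation lasted 1 h with ligand-free nuclear receptor dimers in PBS pH 7.4, 2% milk, 0.02% Triton X-100, 1 mM DTT, 0.2 mg/mL BSA and 0.4 mg/ml salmon testes DNA. Antibodies against each partner (one per run) detected bound dimers, and fluorescence scans were regression-normalized. Binding z-scores take the random background probes as reference.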

| Sequence | PBM binding z-score |
| --- | --- |
| CCATGTAGGTTAAGGGGGTCATTCAGTTTGAAAG | 6.22 |
| TCGATTAGGTTACGGGGGCATTCAGGGATGAAGA | 5.59 |
| CCGAGTAGGTTACGAGGGGGCATTCTGTGCGAAT | 6.24 |
| TCGACTAGGTTACGGGGGCATTCAGGGATGAAGA | 5.58 |
| TCGAGTACGTTACGGGGGCATTCAGGGATGAAGA | 3.82 |
| TTGAGTAGGTTACGGGGGCATTCAGGGATGAAGA | 5.2 |
| TCGAGTAGGTTCCGGGGGCATTCAGGGATGAAGA | 4.06 |
| CCGGGTAGGTTACGAGGGGGCATTCAGTGCGAAT | 6.39 |
| CTATGTAGGTTAAGGGGGTCACTCAGTTTGAAAG | 5.87 |
| CTATGTAGGTTAAGGGGGTCATTCTGTTTGAAAG | 6.33 |
| CTATGTAAGTTAAGGGGGTCATTCAGTTTGAAAG | 6.24 |
| CTATGCAGGTTAAGGGGGTCATTCAGTTTGAAAG | 6.31 |
| CCGAGTAGGTTACGAGGGGGTATTCAGTGCGAAT | 4.28 |
| TCGAGGAGGTTACGGGGGCATTCAGGGATGAAGA | 5.71 |
| CTATGTAGGTTGAGGGGGTCATTCAGTTTGAAAG | 6.24 |
| CCGAGTAGGTTACAAGGGGGCATTCAGTGCGAAT | 6.52 |
| CTACGTAGGTTAAGGGGGTCATTCAGTTTGAAAG | 6.14 |
| CCGAGTAGGTTACGAGGCGGCATTCAGTGCGAAT | -0.1 |
| CCGAGTAGGTTATGAGGGGGCATTCAGTGCGAAT | 6.27 |
| TCGAGTCGGTTACGGGGGCATTCAGGGATGAAGA | 4 |

| Sequence | PBM binding z-score |
| --- | --- |
| TCGAGTAGGTTACGGGGGGATTCAGGGATGAAGA | 5.21 |
| CCGAGTAGGTTACGATGGGGCATTCAGTGCGAAT | 3.71 |
| TCGAGTAGGTTACCGGGGCATTCAGGGATGAAGA | 0.585 |
| TCGAGTAGGTTACGGGGGCAGTCAGGGATGAAGA | 4.55 |
| TCGAGTAGGTTGCGGGGGCATTCAGGGATGAAGA | 4.34 |
| CTATGTAGGTTAAGGGGGTCGTTCAGTTTGAAAG | 5.37 |
| CCGAGTGGGTTACGAGGGGGCATTCAGTGCGAAT | 5.8 |
| CTATTTAGGTTAAGGGGGTCATTCAGTTTGAAAG | 6.33 |
| CCGAGTAGGTTACGAAGGGGCATTCAGTGCGAAT | 4.02 |
| TCGAGTAGGTTACGGGGGCATTCCGGGATGAAGA | 4.94 |
| TCGAGTAGGTTAAGGGGGCATTCAGGGATGAAGA | 4.58 |
| CTATATAGGTTAAGGGGGTCATTCAGTTTGAAAG | 6.48 |
| CTATGTAGGTTAAGGGGGGCATTCAGTTTGAAAG | 6.04 |
| CCGAGTAGGTTAGGAGGGGGCATTCAGTGCGAAT | 5.24 |
| TCGAGTAGGCTACGGGGGCATTCAGGGATGAAGA | 3.17 |
| CTATGTAGGGTAAGGGGGTCATTCAGTTTGAAAG | 6.36 |
| CTATGTAGGTTATGGGGGTCATTCAGTTTGAAAG | 6.32 |
| CTGTGTAGGTTAAGGGGGTCATTCAGTTTGAAAG | 6.55 |
| CCGAGTTGGTTACGAGGGGGCATTCAGTGCGAAT | 4.27 |

tested on: PPARa:RXRa (NR concentration 270 nM, RXRa partner concentration 90 nM); test: as above
Method in brief: as §1

| Sequence | PBM binding z-score |
| --- | --- |
| CCATGTAGGTTAAGGGGGTCATTCAGTTTGAAAG | 5.88 |
| TCGATTAGGTTACGGGGGCATTCAGGGATGAAGA | 4.45 |
| CCGAGTAGGTTACGAGGGGGCATTCTGTGCGAAT | 3.38 |
| TCGACTAGGTTACGGGGGCATTCAGGGATGAAGA | 4.29 |
| TCGAGTACGTTACGGGGGCATTCAGGGATGAAGA | 2.44 |
| TTGAGTAGGTTACGGGGGCATTCAGGGATGAAGA | 4.63 |
| TCGAGTAGGTTCCGGGGGCATTCAGGGATGAAGA | 2.5 |
| CCGGGTAGGTTACGAGGGGGCATTCAGTGCGAAT | 3.54 |
| CTATGTAGGTTAAGGGGGTCACTCAGTTTGAAAG | 5.91 |
| CTATGTAGGTTAAGGGGGTCATTCTGTTTGAAAG | 5.95 |
| CTATGTAAGTTAAGGGGGTCATTCAGTTTGAAAG | 5.31 |
| CTATGCAGGTTAAGGGGGTCATTCAGTTTGAAAG | 5.63 |
| CCGAGTAGGTTACGAGGGGGTATTCAGTGCGAAT | 2.87 |
| TCGAGGAGGTTACGGGGGCATTCAGGGATGAAGA | 5.33 |
| CTATGTAGGTTGAGGGGGTCATTCAGTTTGAAAG | 5.54 |
| CCGAGTAGGTTACAAGGGGGCATTCAGTGCGAAT | 3.41 |
| CTACGTAGGTTAAGGGGGTCATTCAGTTTGAAAG | 5.67 |
| CCGAGTAGGTTACGAGGCGGCATTCAGTGCGAAT | 1.06 |
| CCGAGTAGGTTATGAGGGGGCATTCAGTGCGAAT | 3.29 |
| TCGAGTCGGTTACGGGGGCATTCAGGGATGAAGA | 2.75 |

| Sequence | PBM binding z-score |
| --- | --- |
| TCGAGTAGGTTACGGGGGGATTCAGGGATGAAGA | 3.11 |
| CCGAGTAGGTTACGATGGGGCATTCAGTGCGAAT | 1.42 |
| TCGAGTAGGTTACCGGGGCATTCAGGGATGAAGA | 2.27 |
| TCGAGTAGGTTACGGGGGCAGTCAGGGATGAAGA | 3.63 |
| TCGAGTAGGTTGCGGGGGCATTCAGGGATGAAGA | 2.7 |
| CTATGTAGGTTAAGGGGGTCGTTCAGTTTGAAAG | 5.33 |
| CCGAGTGGGTTACGAGGGGGCATTCAGTGCGAAT | 3.08 |
| CTATTTAGGTTAAGGGGGTCATTCAGTTTGAAAG | 5.72 |
| CCGAGTAGGTTACGAAGGGGCATTCAGTGCGAAT | 1.83 |
| TCGAGTAGGTTACGGGGGCATTCCGGGATGAAGA | 4.29 |
| TCGAGTAGGTTAAGGGGGCATTCAGGGATGAAGA | 3.99 |
| CTATATAGGTTAAGGGGGTCATTCAGTTTGAAAG | 6.33 |
| CTATGTAGGTTAAGGGGGGCATTCAGTTTGAAAG | 4.85 |
| CCGAGTAGGTTAGGAGGGGGCATTCAGTGCGAAT | 2.86 |
| TCGAGTAGGCTACGGGGGCATTCAGGGATGAAGA | 2.56 |
| CTATGTAGGGTAAGGGGGTCATTCAGTTTGAAAG | 6.11 |
| CTATGTAGGTTATGGGGGTCATTCAGTTTGAAAG | 6.04 |
| CTGTGTAGGTTAAGGGGGTCATTCAGTTTGAAAG | 5.67 |
| CCGAGTTGGTTACGAGGGGGCATTCAGTGCGAAT | 2.31 |
